Shown is part of a subset that was picked to be rich in hits.
Vaccinia pol inh – inhibitors of vaccinia virus processive DNA synthesis (E9 polymerase). in vitro processive DNA synthesis, absorbance read-out; active compounds read low. normalized absorbance, % (no concentration beside the values). 46,000 compounds, 0.94% hits; in the data active = normalized absorbance mostly below about 85%, no sharp cut-off; inactive = mostly above about 86%
Numbers without * were called inactive.

SMILES	Vaccinia pol inh
CC(=O)Nc1ccc(NC(=O)C2CC(C)=CCC2C(=O)O)cc1 (configuration not stated)	97
Cc1cc(C)nc(NC(N)=NCCc2c[nH]c3ccccc23)n1	85*
Cc1cc(-c2ccccc2N)nc2ccccc12	99
Cc1c(C)n(CCN(C)C)c2ccc(C(=O)OCCN(C)C)cc12	62*
CSC1=NC(=O)/C(=C\c2cccc3ccccc23)S1	73*
COC(=O)c1ccc2c(c1)NC(=O)C1CCCN21 (configuration not stated)	94
Nc1c(C(=O)Nc2ccc(Cl)cc2)oc2ccccc12	100
COc1cccc(/C=C2/SC(=Nc3ccccc3)N(CCc3ccccc3)C2=O)c1O	100
O=C(NCC1(c2ccccc2)CCCC1)c1noc2c1COc1ccccc1-2	107
N#CC1=C(N)C(C#N)(C#N)C(c2cccs2)C2CCCC=C12 (configuration not stated)	101
O=C(Nc1nc2c(Cl)cccc2s1)C1CC1	101
O=C(COc1ccccc1)OCC(=O)C12CC3CC(CC(C3)C1)C2	100
O=C(NCC1CCCO1)c1cc2c(s1)CCC2 (configuration not stated)	103
OC(c1ccccc1)(c1ccccc1)C1CCCN1Cc1ccccc1 (configuration not stated)	101
O=C(Nc1nc2ccccc2s1)c1ccccc1	101
N#Cc1c(-c2ccccc2)cc(-c2ccccc2)nc1N	100
Fc1ccc(Nc2nc3ccccc3o2)c(F)c1	103
O=S(=O)(c1cccc2cnccc12)N1CCCNCC1	100
c1ccc(-c2nnc(-c3ccccc3)o2)cc1	99
CCSC1=NCCN1S(=O)(=O)c1ccccc1	100
CS(=O)(=O)CC(=O)c1ccc(F)cc1	109
Cc1c(CN(C)C)c2c(n1Cc1ccccc1)C(=O)c1ccc(Br)cc1-2	68*
Cn1nnnc1SCC1=C(C(=O)O)N2C(=O)C(NC(=O)C(O)c3ccccc3)C2SC1 (configuration not stated)	64*
CCS(=O)(=O)c1ccc(O)c(N=Cc2ccc[nH]2)c1	102
COCCN1C(=O)C=CC1=O	102
SMILES	Vaccinia pol inh
Cc1ccccc1OCC(=O)Nc1cccc(N2C(=O)c3ccccc3C2=O)c1	99
CCOC(=O)c1[nH]c(C)c(C(=O)NCCc2ccc(OC)c(OC)c2)c1CC	108
Cc1ccnc(NC(c2ccc(Cl)cc2)n2nc(C)cc2C)c1 (configuration not stated)	101
O=C1NC(=Nc2cccc(C(=O)O)c2)S/C1=C/c1ccc(-c2ccc(C(=O)O)cc2)o1	29*
O=C(/C=C/c1ccco1)NCCc1ccccc1	102
O=C(CCc1c[nH]c2ccccc12)N1CCn2c(nc3ccccc32)C1	107
O=C1Nc2ccccc2/C1=C\c1cn(CC(=O)N2CCCC2)c2ccccc12	93
COc1ccc2c(c1)c(OC)[n+](C)c1c3cc4c(cc3ccc21)OCO4	77*
Nc1nccc(-c2ccccc2OCc2ccc(Cl)cc2)n1	99
CCc1c(C)nc2ccc(OC)cc2c1Cl	104
CC(=C\c1ccccc1)/C=C1/SC(=O)NC1=O	99
O=C(/C=C/c1ccccc1)/C=C/c1ccco1	78
COc1ccc(C(=O)CSc2ncccn2)cc1	103
COc1ccc(C2=NS(=O)(=O)N(C)C(C(=O)N3CCC(C(N)=O)CC3)=C2)cc1	70*
Fc1cccc(F)c1C=Nc1cccnc1Cl	108
CCOc1ccc(C(=O)N2CCC(C(N)=O)CC2)cc1	103
Cc1ccc(CCNC(=O)c2cc3c(=O)oc4ccc(C)cc4c3s2)cc1	103
Nc1nonc1C(=O)NCc1ccco1	100
CC(C)C(NS(=O)(=O)c1ccccc1)C(=O)O (configuration not stated)	103
Fc1cccc(CSCc2c(F)cccc2Cl)c1	108
CC(C)(C)C(=O)COC(=O)C1(c2ccc(F)cc2)CCCC1	96
O=C1NC2C=NN(c3ccccc3)C(=O)C2NC1=O (configuration not stated)	103
O=C(CSc1ccccc1Cl)NC12CC3CC(CC(C3)C1)C2	93
COc1ccc2c(c1)OC1(C)CC2C(S(=O)(=O)c2ccccc2)C(=O)N1 (configuration not stated)	96
CCC(Sc1nc2ncccc2c(=O)n1Cc1ccccc1)C(=O)Nc1ccc(F)cc1 (configuration not stated)	100
SMILES	Vaccinia pol inh
O=C(O)C(Cc1ccccc1)N1C(=O)/C(=C/c2ccccc2)SC1=S (configuration not stated)	97
CC(=O)OCC1=C(C(=O)O)N2C(=O)[C@@H](NC(=O)CCCC(N)C(=O)O)C2SC1 (some centres not stated)	88
CC(=O)Nc1ccc(NC(=O)CCC(=O)c2ccccc2)cc1	100
CCOc1ccccc1Cn1c(=O)oc2ccccc21	95
NC(=O)c1cc[n+](CC2=C(C(=O)O)N3C(=O)C(NC(=O)C(c4ccccc4)S(=O)(=O)[O-])C3SC2)cc1 (configuration not stated)	83*
N#CC1=C(SCc2ccccc2)SC(c2ccccc2O)NC1=O (configuration not stated)	50*
Oc1oc(C=Nc2ccc(OC(F)(F)F)cc2)c2ccccc12	117
CC1(C)CC(=O)C(C(=S)Nc2ccccc2)C(=O)C1	100
O=C(CC1C(=O)N(Cc2ccccc2)C(=S)N1CCc1ccc(Cl)cc1)Nc1ccccc1 (configuration not stated)	100
COc1ccc2c(c1)C=C(C(=O)Nc1ccccc1)CO2	103
CC(C)(C)C(=O)NC(Sc1nccc(=O)[nH]1)=C(Cl)Cl	97
Cc1ccc(NC(=O)c2c(-n3c(C)ccc3C)sc3c2CCCC3)cc1	100
CCOC(=O)c1cc(-c2ccccc2)n(CCC(=O)O)c1C	88
Cn1c(SCc2ccccc2)nc2c([nH]c3ccccc32)c1=O	97
CCOc1ccccc1-n1nnc(C(N)=O)c1C	99
CN(C)Cc1ccc2ccc3cccc4ccc1c2c34	12*
Cc1csc2c(N3CCN(C(=O)NC(C)(C)C)CC3)ncnc12	60*
COC(=O)[C@@H](N)CCCN=C(N)N[N+](=O)[O-]	100
CCOC(=O)c1ccc(N=C(N)SCc2ccc(Cl)cc2)cc1	65*
CCOC(=O)c1oc2ccccc2c1NC(=O)c1ccccc1	92
O=C1NC(=O)/C(=C\c2ccccc2)S1	74*
CCOC(=O)c1c(C)n(CC)c2cc(Br)c(OC)cc12	107
Cc1sc(NC(=O)CSCC(=O)N2CCCCC2)nc1-c1ccccc1	101
Cc1cccc2nc(CSCc3ccco3)cn12	80
C[S+](C)c1c(-c2ccccc2)nc2ccccn12	101
CCn1c(=O)c2cc(C(=O)NCCCN3CCCCCC3)sc2c2ccccc21	60
O=C(O)c1ccccc1-c1nc2ccccc2s1	99
COC(=O)c1cc(-c2ccccc2)nc2c1c(C)nn2-c1ccccc1	100
